Compound activity: PubChem, National Center for Advancing Translational Sciences (NCATS)
Sampled rows, rich in hits. Any-hit rate of the full collection: about 15%.
ALOX12 inh: blocks human arachidonate 12S-lipoxygenase; P18054; purified 12hLO, xylenol orange hydroperoxide absorbance; Potency, µM (highest dose often 108 µM), for the others: top-dose activity change, negative = inhibition, hits mostly inhibitors; actives 1.1% (n = 580,000); AID 1671190
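Hydroperoxide product was detected by ferrous iron/xylenol orange as the 573 to 405 nm absorbance ratio. Arachidonic acid at 40 uM (final) was turned over for 30 min at room temperature by 150 nM human 12hLO, pH 7.0 Hepes buffer, after 15 min compound preincubation.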
RORg inh: inhibitors of mouse ROR gamma transcriptional activity; P51450; Drosophila S2 Gal4-RORgamma UAS-luciferase reporter, 20 h; Potency, µM (series often up to 53.6 µM), for the others: at the highest dose activity change, negative = inhibition, actives largely listed as inhibitors; actives 5.4% (n = 310,000); further: nearly all actives have a fitted effect of over 60% in size
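Drosophila S2 cells stably expressing Gal4-DBD/mouse RORγ fusion under metallothionein promoter plus UAS-luciferase; compound 1 h, then 700 uM CuSO4 induction for 20 h at ambient temperature; inhibition read as reduced luminescence.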
TDP1 cell CPT: DT40-hTDP1 cell growth loss with CPT; chicken DT40 Tdp1-/-;hTDP1 cells + 20 nM CPT, ATP luminescence, 48 h; Potency, µM (top dose mostly 46.2 µM), for inactives: at the highest dose activity change, negative = growth inhibition, most hits filed as inhibitors; actives 12% (n = 420,000); AID 686979; further: nearly all actives have a fitted effect of over 55% in size
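Chicken DT40 Tdp1-/- cells stably complemented with human TDP1 were seeded at 400 cells/well in medium containing 20 nM camptothecin, exposed to pin-transferred compounds, and grown at 37 °C for at least 48 hr. Viability was read as ATP luminescence.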
DT40 TDP1 no CPT: qHTS for Inhibitors of human tyrosyl-DNA phosphodiesterase 1 (TDP1): qHTS in cells in absence of CPT; Potency, µM (series often up to 46.2 µM), for the others: at the highest dose activity change, negative = growth inhibition, usual class: inhibitors; DT40 Tdp1-/- hTDP1 cells, no CPT, ATP luminescence, 48 h; actives 15% (n = 420,000); further: nearly all actives have a fitted effect of over 55% in size
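A cellular qHTS used chicken DT40 cells lacking endogenous Tdp1 but carrying stably transfected human TDP1. Compounds were applied without camptothecin, and cell growth kinetics were judged by ATP-dependent luminescence after ≥48 hr.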
ELG1 repair inh: ELG1-dependent DNA repair inhibition. HEK293T ELG1-luciferase reporter, luminescence, 16 h; DNA damage induced by 5-fluorouridine. Potency, µM (top dose mostly 46.1 µM), for inactives: top-dose activity change, negative = inhibition, actives largely listed as inhibitors. actives 2.3% (n = 330,000). AID 504467; further: nearly all actives have a fitted effect of over 55% in size
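Reporter activity after DNA damage by 5-fluorouridine is monitored. Compound-treated cells incubate 16 hr at 37 °C, then ONE-Glo is added for 30 min before luminescence reading.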
VP16 counter: Gal4-VP16 reporter inhibition counter-screen; Potency, µM (doses to about 53.6 µM), for the others: top-dose activity, negative = inhibition, usual class: inhibitors; actives 3.5% (n = 310,000); Drosophila S2 Gal4-VP16 UAS-luciferase, luminescence, 20 h; AID 2546;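 further: Gal4-VP16 expression switched on by copper sulfate through the metallothionein promoter; nearly all actives have a fitted effect of over 50% in size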
* marks the source's active call; other numbers are inactive results; [ ] = remark or other dose. The call rests on the fitted dose curve; in most records, active means well fitted curve in the direction sought with a large enough effect; inconclusive means small, poorly fitted or top-dose-only effect, or another doubt; inactive means no such curve, though single readings can be large; an effect the other way counts as inactive or inconclusive. On the % scale 0 is the no-effect control and ±100 the full control effect; potency means the concentration at half of the fitted maximal effect.

Screening Fc1ccccc1Cn1c2[n+](c3ccc(C(F)(F)F)cc31)CCCCC2 returned ALOX12 inh inconclusive, RORg inh 42%, TDP1 cell CPT inconclusive, DT40 TDP1 no CPT inconclusive, ELG1 repair inh inconclusive and VP16 counter -14%.
Screening COc1c(C)cc(C(=O)C2CCCN(Cc3ccc(Oc4ncccn4)cc3)C2)cc1C (stereo not given) returned ALOX12 inh -7%, RORg inh 17%, TDP1 cell CPT inconclusive, DT40 TDP1 no CPT 15µM*, ELG1 repair inh 18µM* and VP16 counter 4%.
For CC(=O)Nc1ccc(NC(=O)CCN2C(=O)c3ccccc3C2=O)cc1 the results were ALOX12 inh inconclusive, RORg inh -12%[1.91 µM], TDP1 cell CPT -1%, DT40 TDP1 no CPT -4%, ELG1 repair inh 1% and VP16 counter -20%.
For Cc1ccccc1C1(O)c2ccccc2-c2ccccc21 the results were ALOX12 inh -23%, TDP1 cell CPT 23µM* and DT40 TDP1 no CPT 15µM*.
Cc1cc(C)cc(NC(=S)N2CCN(CCO)CC2)c1 was read as ALOX12 inh 12%, RORg inh -4%, TDP1 cell CPT 5%, DT40 TDP1 no CPT -13%, ELG1 repair inh -1% and VP16 counter -11%.
CCn1c(SCC(=O)Nc2cc(C)c(Cl)cc2OC)nnc1-c1cccc(OC)c1 was read as ALOX12 inh -41%.
CCOc1ccc(N(C)S(=O)(=O)c2ccc3[nH]cc(C(=O)NCCOC)c(=O)c3c2)cc1 was read as ALOX12 inh -15%, RORg inh inconclusive, TDP1 cell CPT 13µM*, DT40 TDP1 no CPT inconclusive, ELG1 repair inh inconclusive and VP16 counter inconclusive.
`CC(C)(C)c1ccc(C(=O)C=[N+]=[N-])cc1` gave ALOX12 inh 0%, RORg inh -1%, TDP1 cell CPT 26µM*, DT40 TDP1 no CPT 15µM*, ELG1 repair inh inconclusive and VP16 counter 2%.
`Cc1ccn(CCCNc2cc(C(C)C)ncn2)n1` gave ALOX12 inh 41%.
Screening Cc1cc(C(=O)N[C@@H]2CN(Cc3ccccc3)C[C@H]2CN(C)C)n[nH]1 returned ALOX12 inh 75%.
COc1ccc(OC)c(NC(=O)CSc2nc3ccccc3c3nc4ccccc4n23)c1 was read as RORg inh -13%, ELG1 repair inh inconclusive and VP16 counter inconclusive.
`O=C(NCCc1ccc(Cl)cc1)c1ccc(CS(=O)Cc2ccc(Cl)cc2)o1` (stereo not given) gave ALOX12 inh 0%, RORg inh 26%, TDP1 cell CPT inconclusive, DT40 TDP1 no CPT -19%, ELG1 repair inh inconclusive and VP16 counter 0%.
Screening COC(=O)c1ccccc1NC(=O)CN1CCC(NC(=O)c2ccc(C)cc2)CC1 returned ALOX12 inh 0%, RORg inh -16%, TDP1 cell CPT inconclusive, DT40 TDP1 no CPT 26µM*, ELG1 repair inh 16µM* and VP16 counter -12%.
COc1ccc(Cl)cc1NC(=O)CSc1nnc(CN2CCOCC2)n1-c1ccc(Cl)cc1 was read as ALOX12 inh -11%, RORg inh 6%, TDP1 cell CPT 16µM*, DT40 TDP1 no CPT 21µM*, ELG1 repair inh -14% and VP16 counter -6%.
`COc1ccc(OC)c(-c2csc(N(Cc3ccco3)C(=O)c3ccco3)n2)c1` gave ALOX12 inh 1%, RORg inh 1%, TDP1 cell CPT inconclusive, DT40 TDP1 no CPT 21µM*, ELG1 repair inh 18µM* and VP16 counter -3%.
